This passage reports Inhibition results from ChEMBL document CHEMBL4513146, “CO-ADD screening of Karazin Kharkiv National University (Ukraine) compounds”.

One experiment relates to Staphylococcus aureus. Conditions: Concentration 32 ug.mL-1;; ASSAY_TEST Inhibition of Bacterial Growth; detection method Absorption (OD600); MEDIA CAMHB; plate type 384well; NBS; CORNING #3640; time 18 hr.
The next experiment relates to Escherichia coli. The note with it: Concentration 32 ug.mL-1;; ASSAY_TEST Inhibition of Bacterial Growth; detection method Absorption (OD600); MEDIA CAMHB; plate type 384well; NBS; CORNING #3640; time 18 hr.

Potency and affinity values are given separately.

For orientation: Inhibition means the relative decrease from the control value, in per cent. With `O=C(CCc1nnc2c3cc(-c4ccc(Cl)cc4)nn3ccn12)N1CCN(c2ccccn2)CC1`, the Inhibition in the experiment with Staphylococcus aureus is 5.65%; in the experiment with Escherichia coli, -0.84%.

Regarding `CCc1ccc(NC(=O)Cn2nc3ccc(SC4CCCCC4)nn3c2=O)cc1`, the results for the Inhibition in the experiment with Staphylococcus aureus and in the experiment on Escherichia coli were 16.16% and 2.08%, respectively.

On to `CCc1cccc(NC(=O)Cn2nc3nc(N4CCCCCC4)ccn3c2=O)c1`, for which the Inhibition is listed as 0.41% in the experiment with Staphylococcus aureus and -5.25% in the experiment on Escherichia coli.

As for `Cc1nnc2c(S(=O)(=O)N(Cc3ccccc3Cl)c3ccc(F)c(F)c3)cccn12`, the results for the Inhibition with Staphylococcus aureus and in the experiment with Escherichia coli were 38.47% and -6.82%, respectively.

On to `COc1ccc(C)cc1NC(=O)Cn1nc2ccc(SCc3ccc(Cl)cc3)nn2c1=O`, for which the Inhibition is 8.35% with Staphylococcus aureus and -14.85% in the experiment with Escherichia coli.

For `O=C(CSc1nc2ccccc2n2cnnc12)Nc1ccc2c(c1)OCO2`, the Inhibition is 4.59% in the experiment with Staphylococcus aureus and -3.46% with Escherichia coli.

Take `CCOc1ccc(-n2ccn3c(SCC(=O)c4ccccc4)nnc3c2=O)cc1`: the Inhibition in the experiment with Staphylococcus aureus was 6.87%; with Escherichia coli, 1.63%.

`CCOc1ccc(-n2ccn3c(SCC(=O)Nc4ccc5c(c4)OCCO5)nnc3c2=O)cc1`: the Inhibition in the experiment with Staphylococcus aureus is on record as 4.27%; with Escherichia coli, -9.56%.

Consider `CC1CCCN(c2nccn3c(=O)n(CC(=O)Nc4ccc5c(c4)OCO5)nc23)C1` (centres undefined), for which the Inhibition is reported as -13.51% in the experiment with Staphylococcus aureus and -11.79% in the experiment with Escherichia coli.

For the compound `Cc1ccc(NC(=O)Cn2nc3c(SCc4ccccc4)nccn3c2=O)cc1C`, the values for the Inhibition in the experiment with Staphylococcus aureus and in the experiment on Escherichia coli were 6.06% and -10.79%, respectively.

`Cc1ccccc1CSc1nnc2c(=O)n(-c3ccc(F)cc3)ccn12`: the Inhibition in the experiment on Staphylococcus aureus is listed as 16.33%; with Escherichia coli, -5.51%.

For `CC(=O)c1cccc(NC(=O)Cn2c(=O)c3nnc(C(C)C)n3c3ccccc32)c1`, the Inhibition in the experiment on Staphylococcus aureus is on record as 9.36%; in the experiment with Escherichia coli it was 0.14%.
